Source: PubChem BioAssay AID1963576 (National Center for Advancing Translational Sciences (NCATS), 2024)
Screen size: about 46,000 compounds; about 60 (0.1%) were called active. Inconclusive results (about 3%) are left out. The full list was thinned out, with actives kept by preference. Unmarked numbers belong to inactive results. Calls come from the whole dose curve; as a rule, active = well fitted inhibition curve with a large enough effect; inconclusive = small, poorly fitted or top-dose-only effect; inactive = no such curve, though single readings can be large or run the other way.
Potency is the fitted concentration of half-maximal effect.

Assay: Primary qHTS assay for Inhibitors of ovarian cancer metastasis using an organotypic tumor microenvironment (TME) model.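 For Potency: count of GFP cancer cells still attached after washing and fixation.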 Note: nearly all actives have a fitted effect of over 65% in size.
Conditions: SKOV3ip1-GFP adhesion/invasion on 3D omental model, fluorescence; series mostly up to 45.8 µM; activity change, negative = inhibition: at the top concentration
Description: PI: Ernst Lengyel MD., Ph.D. Department of Obstetrics and Gynecology, Section of Gynecologic Oncology University of Chicago Medicine, Chicago, Illinois. The tumor microenvironment (TME) is a key determinant of metastatic efficiency. We performed a quantitative high-throughput screen (qHTS) of diverse medicinal chemistry tractable scaffolds (44,420 compounds) and pharmacologically active small molecules (386 compounds) using a layered organotypic, robust assay representing the ovarian cancer metastatic TME. This 3D model contains primary human mesothelial cells, fibroblasts, and extracellular matrix, to which fluorescently labeled ovarian cancer cells are added. Initially, 100 compounds inhibiting ovarian cancer adhesion/invasion to the 3D model in a dose-dependent manner were identified. Of those, eight compounds were confirmed active in five high-grade serous ovarian cancer cell lines and were further validated in secondary in vitro and in vivo biological assays. […] Specifically, NCGC00117362 and PP-121 inhibited ovarian cancer adhesion, invasion, and proliferation, whereas milciclib inhibited ovarian cancer invasion and proliferation. […] To evaluate the clinical potential of NCGC00117362, structure - activity relationship studies were performed. […] The three compounds identified have promise as therapeutics for prevention and treatment of ovarian cancer metastasis.
PROTOCOL TABLE (as described by Inglese J, Shamu CE and Guy RK. 2007) SEQUENCE No. (e.g., 1, 2, 3, etc.); […] (e.g., Cells, Incubation, Reagent, etc.); VALUE; DESCRIPTION. 1; Cells; 4 uL; primary human omental fibroblast, black, clear bottom, low base, 1536-well Aurora assay plate. 2; Incubation; 48 hr; 37C. 3; Cells; 3 uL; 1,200 SKOV3ip1-GFP cells. 4; Compounds; 23nL; acoustic dispenser. 5; Incubation; 2 hr; room temperature. 6; Incubation; 16 hr; 37C. 7; Wash; 5 uL; 1x PBS. 8; Fixing; 5 uL; 4% paraformaldehyde (PFA). 9; Incubation; 15 min; room temperature 10; Wash, 5 uL; 1x PBS. 11; Detection; Fluorescence, excitation filter 488 nm, emission filter 509 nm. NOTES (numbers refer to Sequence numbers above) 1. For the 1,536-well format, 40 primary human omental fibroblasts and 400 mesothelial cells were seeded with 0.02 µg fibronectin and 0.02 µg collagen type I in 4 µL of growth media (2.3 mm2; Supplementary Fig. S1A). 2. Assay plates were incubated for 48 hours at 37 C. 3. After incubation, 1,200 SKOV3ip1-GFP were seeded in 3 µL of serum-free media (growth media minus FBS) on top of primary human omental cells. 4. Compounds or controls were added to each well immediately after the addition of the cancer cells. Compounds were screened in four doses (0.36-46 µmol/L), and the plates contained the positive control (Tomatine) in eight doses (0.035-75 µmol/L) and DMSO (equal volume controls) 5 - 6. The plates were incubated at room temperature for 2 hours and then at 37 degrees C for 16 hours. 7 - 10. Following incubation, the media were aspirated and each well washed with PBS (5 µL) and then fixed with 4% paraformaldehyde (PFA; 5 µL). After 15 minutes, the PFA solution was aspirated, PBS (5 µL) was added. 11. The number of GFP-labeled cells analyzed using a fluorescent cytometer TTP LabTech Acumen eX3 using 488 nm excitation filter and 509 nm emission filter. Data was normalized to the DMSO treated for negative and Tomatine treated wells for positive control. REFERENCES: Inglese J, Shamu CE and Guy RK, Reporting data from high throughput screening of small molecule libraries, Nature Chemical Biology, 2007, 3(8): 438-441. doi.org/10.1038/nchembio0807-438. Yasgar A, Shinn P, Jadhav A, Auld DS, Michael S, Zheng W, Austin CP, Inglese J and Simeonov A, Compound Management for Quantitative High-Throughput Screening. J. Assoc. Lab. Auto., 2008, 13: 79-89. doi: 10.1016/j.jala.2007.12.004.
In the case of `CCCS(=O)(=O)c1ncc(Cl)c(C(=O)Nc2scc(-c3ccccc3)c2C(=O)OCC)n1`, the “activity change, negative = inhibition” value is reported as 3.76%.
With `COc1ccccc1CNC(=O)c1ccc(-n2c(C)cc3c2CCCC3)cc1` the “activity change, negative = inhibition” value was 2.22%.
With `COc1ccc(Cn2ccc3nc(C)c(C(=O)Nc4ccc(C)c(F)c4)cc3c2=O)cc1` the “activity change, negative = inhibition” value was 1.42%.
With `COc1ccc(Cn2cc(C(=O)c3ccc(C)cc3)c(=O)c3cc(OC)c(OC)cc32)cc1` the “activity change, negative = inhibition” value was -5.32%.
For `COc1cccc(Nc2nc3ccccc3c3nncn23)c1`, the “outcome” value was “inactive”.
For `CCOc1ccccc1NC(=O)Cn1c(=O)n(-c2cccc(C)c2)c(=O)c2c1c1cc(OC)ccc1n2C`, the “activity change, negative = inhibition” value was 6.79%.
For `COc1cccc(C(=O)NC2=NC(c3ccc(N(C)C)cc3)CC(=O)N2)c1` (stereo unspecified), the “activity change, negative = inhibition” value was 3.44%.
With `CC(=O)c1ccc(N2CCN(c3nc4c(S(=O)(=O)c5ccccc5)nnn4c4ccc(Cl)cc34)CC2)cc1` the “outcome” value was “inactive”.
In the case of `Cc1ccc(-c2cc(N)n(Cc3cccc(Cl)c3)n2)cc1`, the “outcome” value is reported as “inactive”.
In the case of `CCCCS(=O)(=O)c1oc(-c2cccs2)nc1S(=O)(=O)c1ccccc1`, the Potency is reported as 2510 nM (active).
For `CCN(CC)CCNC(=O)c1c(C)[nH]c(C=C2C(=O)Nc3ccc(F)cc32)c1C`, the “activity change, negative = inhibition” value was -23.8% [at 92.2 µM].
For `COc1ccc2oc(=O)c(-c3cn4c(n3)sc3cc(OC)ccc34)cc2c1`, the “outcome” value was “inactive”.
In the case of `CCC(=O)N1CCc2cc(Br)cc(S(=O)(=O)Nc3ccc(C)cc3C)c21`, the “outcome” value is reported as “inactive”.
For `Cc1ccc(C)c(CNC(=O)c2cc3ccccn3n2)c1`, the “activity change, negative = inhibition” value was -2.96%.
In the case of `CC=C(C(=CC)c1ccc(O)cc1)c1ccc(O)cc1`, the “activity change, negative = inhibition” value is reported as -8.67%.
In the case of `Cc1ccccc1CNC(=O)c1ccc(NC(=O)N2CCCCc3ccccc32)cc1`, the “activity change, negative = inhibition” value is reported as -3.35%.
In the case of `COC(=O)c1ccc(OC)c(Cn2c(=O)n(Cc3ccccc3)c(=O)c3c2c2cc(OC)ccc2n3C)c1`, the “activity change, negative = inhibition” value is reported as 0.627%.
In the case of `COc1ccc(C(=O)CSc2c(C(C)C)cnc3c2c(=O)n(C)c(=O)n3C)cc1`, the “activity change, negative = inhibition” value is reported as 2.29%.
With `COc1ccc(-c2[nH]c3c(c2-c2c(-n4cccc4)n(C)c(=O)n(C)c2=O)c(=O)n(C)c(=O)n3C)cc1` the “activity change, negative = inhibition” value was 6.37%.
With `COc1ccccc1CNC(=O)CS(=O)(=O)c1cccc2nsnc12` the “activity change, negative = inhibition” value was -9.2%.
With `CCc1ccc(C=C2SC(=S)NC2=O)cc1` the “activity change, negative = inhibition” value was -4.26%.
For `Cc1cccc(CCNC(=O)c2ccc3c(c2)nc2n3CCC(C)C2)c1` (stereo unspecified), the “activity change, negative = inhibition” value was -15%.
In the case of `Cc1n[nH]c(C)c1S(=O)(=O)N1CCCC(C(=O)Nc2ccc(Br)cc2)C1` (stereo unspecified), the “activity change, negative = inhibition” value is reported as 6.06%.
For `Cc1nn(Cc2ccc(F)cc2)c(C)c1NC(=O)c1cc(CC(C)C)on1`, the “outcome” value was “inactive”.
In the case of `COc1ccc(NC(C)=O)cc1NC(=O)CN1CCN(c2ccc(F)cc2)CC1`, the “activity change, negative = inhibition” value is reported as 3.17%.
With `O=C(CSc1cn(CC(=O)N2CCOCC2)c2ccccc12)Nc1ccccc1` the “activity change, negative = inhibition” value was 0.574%.
With `COc1cc(Cl)cn2c(-c3cccc(NC4CNC4)n3)cnc12` the “activity change, negative = inhibition” value was 6.77%.
In the case of `CC(=O)O[C@]1(C(C)=O)CC[C@@H]2[C@@H]3C[C@H](C)C4=CC(=O)CC[C@]4(C)[C@H]3CC[C@@]21C`, the “activity change, negative = inhibition” value is reported as 20%.
In the case of `CC1=C(c2ccc(F)cc2)S(=O)(=O)N=C1N1CCC(C(=O)NCCc2ccccc2C)CC1`, the “activity change, negative = inhibition” value is reported as -4.77%.
For `CCC(C(=O)Nc1cccc(Cl)c1C)n1nc(-c2ccc(C)cc2)ccc1=O` (stereo unspecified), the “outcome” value was “inactive”.
For `COC(=O)c1cc(NC(=O)c2sc3ccccc3c2Cl)cc(C(=O)OC)c1`, the “activity change, negative = inhibition” value was 0.94%.
With `Cc1c(NC(=O)c2cc(=O)c3ccccc3o2)c(=O)n(-c2ccccc2)n1C` the “activity change, negative = inhibition” value was 0.58%.
For `CCCN1CCN(CCCNC(=O)Cn2nc(CC)n3c(cc4occc43)c2=O)CC1`, the “activity change, negative = inhibition” value was 0.82%.
For `CSc1oc(-c2cccs2)nc1S(=O)(=O)c1ccc(Br)cc1`, the “activity change, negative = inhibition” value was -2.14%.
In the case of `Cc1ccc(NC(=O)c2oc3ccc(S(=O)(=O)N4CCCCC4)cc3c2C)cc1Cl`, the “outcome” value is reported as “inactive”.
For `CC1CCCCN1CC(=O)N1CCCc2c1c(=O)oc1ccc(OCc3ccccc3)cc21` (stereo unspecified), the “outcome” value was “inactive”.
With `CCc1ccccc1NC(=O)c1cnn(-c2ccc(F)cc2)c1C1CCNCC1` the “activity change, negative = inhibition” value was 1.55%.
For `CCOC(=O)C1CCCN(S(=O)(=O)c2cc(-c3cc(C)no3)ccc2OC)C1` (stereo unspecified), the “activity change, negative = inhibition” value was -0.925%.
In the case of `CC(=O)OC[C@@H]1O[C@@H](n2ccc(=O)[nH]c2=O)[C@H](OC(C)=O)[C@H]1OC(C)=O`, the “outcome” value is reported as “inactive”.
In the case of `Cn1c(=O)c2c(n3c4ccccc4nc13)NC(=O)CC2c1cccc(Cl)c1` (stereo unspecified), the “outcome” value is reported as “inactive”.
For `COc1cc(NC(=O)c2nn(-c3ccc(C)cc3)c(=O)c3c2c2ccccc2n3C)cc(OC)c1OC`, the “activity change, negative = inhibition” value was 2.39%.
In the case of `Cc1cccc(S(=O)(=O)c2cn(Cc3ccccc3)c3cc(N4CCOCC4)c(F)cc3c2=O)c1`, the “activity change, negative = inhibition” value is reported as 2.35%.
For `CCC(=O)Nc1ccccc1-c1nc2ccccc2n(CC(=O)Nc2ccc(C)c(C)c2)c1=O`, the “activity change, negative = inhibition” value was 2.4%.
For `CCOC(=O)N1CCc2c(sc3c2C(=O)NC(c2ccccc2F)N3)C1` (stereo unspecified), the “activity change, negative = inhibition” value was -21.5%.
With `Cc1ccccc1-c1nc2cc(NC(=O)c3cccc(OCCC(C)C)c3)ccc2o1` the “activity change, negative = inhibition” value was 1.04%.
In the case of `CCc1ccccc1N1CC(c2nc3ccccc3n2CCCCOc2ccccc2)CC1=O` (stereo unspecified), the “outcome” value is reported as “inactive”.
For `Cc1ccc(C)c(Nc2nnc(-c3ccc(C)c(S(=O)(=O)N4CCCCC4)c3)c3ccccc23)c1`, the “activity change, negative = inhibition” value was -1.28%.
In the case of `COc1cccc(CNC(=O)CN2C(=O)CCc3cc(S(=O)(=O)N4CCOCC4)ccc32)c1`, the “outcome” value is reported as “inactive”.
In the case of `CNc1ccc(-c2nc(-c3ccco3)no2)cc1[N+](=O)[O-]`, the “activity change, negative = inhibition” value is reported as -0.24%.
For `CCCOc1ccc(NC(=O)CC2C(=O)N(c3ccccc3)C(=O)N2Cc2ccco2)cc1` (stereo unspecified), the “activity change, negative = inhibition” value was 2.15%.
With `CC(C)(C)c1[nH]cnc1C=c1[nH]c(=O)c(=Cc2ccccc2)[nH]c1=O` the “activity change, negative = inhibition” value was 0.182% [at 92.2 µM].
